# PubChem BioAssay (EPA / NIEHS)
# Calls of active or inactive are those of the source. Rule for the calls: active = hit-call score of the fitted dose curve at least 0.9, where 1 is the maximum; inactive = score below 0.9.
# Read-out: Cyclin D1 (CCND1), CCND1 (gene 595)
# Experiment: LTEA_HepaRG_CCND1: Life Technologies and Expression Analysis (LTEA) Assay for Cyclin D1 (CCND1) using HepaRG (AID 2283451);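 for AC50: TaqMan qRT-PCR transcript level normalised to ACTB GAPDH and POLR2A housekeeping genes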
# Conditions: mRNA level, 48 h; actives raise or lower the signal
# Procedure: LTEA_HepaRG is a cell based, multiplexed-readout assay that uses HepaRG, a human liver cell line, with measurements taken at 48 hours after chemical dosing on a 96-well plate.LTEA_HepaRG_CCND1 is one of 102 assay component(s) measured in the LTEA HepaRG cell culture assay. It is a marker of Cell proliferation, survival, death.Data from the assay component LTEA_HepaRG_CCND1 was analyzed into 1 endpoint. This assay endpoint, LTEA_HepaRG_CCND1, was analyzed with bidirectional fitting relative to DMSO as the negative control and baseline of activity. Using a type of inducible reporter, measures of mRNA induction for gain or loss-of-signal activity can be used to understand regulation of transcription factor activity. To generalize the intended target to other relatable targets, this assay endpoint is annotated to the cell cycle intended target family, where the subfamily is Cell proliferation, survival, death.
# A total of 1060 chemcials from the ToxCast library were tested in eight-point concentration-response experiments. Cell culture and cytotoxicity assays were conducted at Thermo Fisher Scientific's Custom Services facility (Madison, WI). A single lot of human HepaRG cells (Thermo Fisher Scientific, Frederick, MD) was used for the cell culture experiments. 96-well format collagen type I coated plates of human HepaRG cells were prepared using established methods. Briefly, cryopreserved HepaRG cells were thawed, plated at a density of approximately 100,000 cells/well in HepaRG Thaw, Plate, and General Purpose media (HPRG770, Thermo Fisher Scientific), and incubated for 48 hours. 0.5% DMSO was selected as vehicle control to balance the requisite need of DMSO in HepaRG cultures to maintain differentiation (for example, baseline metabolism, proportions of hepatocytes vs. cholangiocytes), while enabling further hepatic receptor pathway activation (for example, PXR and CAR) in response to chemical exposure. 48 hours after plating, the culture medium was replaced with HepaRG Serum-Free Incudtion Media. Cells were exposed to each test chemical in duplicate and maintained in CO2 incubators for another 48 hours. Chemical plates were thawed to room temperature and 200x concentrations of treatment groups were prepared. 8-point conentration-reponse curves were made with the highest exposure at 100 uM, followed by half-log dilutions, all in 0.5% DMSO. Each test plate contained variouse controls, induction positive controls (1mM phenobarbital), cytotoxicity positive controls ([…] aflatoxin B1), vehicle controls (0.5% DMSO), and total lysis controls (0.5% DMSO). Cell morphology images were taken using an Essen IncuCyte FLR automated microscope, with six 96-well plates imaged in about 24 minutes. Images were captured and exported and JPEG files. Spent culture media was transfered to black-well plates for the LDH assay, and remaining media was sorted at -80 C for later use. Cells were treated with RLT buffer and frozen until shipped for gene expression analysis. Total RNA was isolated from the cell suspension in 75 uL of Buffer RLT (Qiagen, Germantown, MD 20874) by Quintiles/Expression Analysis (Durham, NC) using a custom isolation procedure. Total RNA from each plate well was transferred to a preamplification plate. Fluidigm's 96.96 Dynamic ArrayTM (Fluidigm, Amsterdam, the Netherlands) technology was used for gene expression analyses by quantitative reverse transcription polymerase chain reaction (qRT-PCR, performed by Quintiles/Expression Analysis, Durham, NC)89. Standard TaqManTM Assays (Applied Biosystems/ThermoFisher Scientific, Foster City, CA) were used to assess the expression of 93 genes selected based on their selectivity and sensitivity to important hepatic receptors known to be modulated by environmental chemicals; importance in human hepatocyte functionality; and hepatotoxicity. […]
Compound,outcome,AC50
CCCCCCCCN(C)CCCCCCCC,inactive,
CN(C[C@@H](CC[N+]12CCC(C3CCCCC3)(CC1)CC2)c1ccc(Cl)c(Cl)c1)C(=O)c1cc(C(F)(F)F)cc(C(F)(F)F)c1,,28.9 µM (active)
COc1cccc([C@H](O)C2CCN(CCc3ccc(F)cc3)CC2)c1OC,inactive,
OC12N=C(c3ccccc3)SC1Cc1cc(Cl)ccc12 (stereo not given),,9.92 µM (active)
Cc1cn([C@H]2C[C@H](N=[N+]=[N-])[C@@H](CO)O2)c(=O)[nH]c1=O,inactive,
Cc1cccc2ccccc12,inactive,
O=C=NCCCCCCN=C=O,inactive,
Clc1cc(Cl)c2c(c1)N=C1CCCCCN1C2,inactive,
CCN(Cc1cccc(S(=O)(=O)O)c1)c1ccc(C(=C2C=CC(=[N+](CC)Cc3cccc(S(=O)(=O)O)c3)C=C2)c2ccccc2S(=O)(=O)[O-])cc1,inactive,
C[C@]12CC[C@@H]3c4ccc(O)cc4CC[C@H]3[C@@H]1CCC2=O,inactive,
O=C1c2ccccc2C(=O)N1CCc1noc(-c2ccc(CN3CCCCCC3)s2)n1,inactive,
O=c1[nH]sc2ccccc12,inactive,
Clc1ccccc1C(c1ccccc1)(c1ccccc1)n1ccnc1,,82.1 µM (active)
Cc1cc(F)ccc1-c1cc(N2CC[C@@H](O)[C@H]2CO)ncc1N(C)C(=O)C(C)(C)c1cc(C(F)(F)F)cc(C(F)(F)F)c1,inactive,
CCO[Si](CCCNC(N)=O)(OCC)OCC,inactive,
O=C(O)c1ccccc1-n1cc(C(=O)O)c(=O)c2cc(Nc3c(F)cc(F)cc3Cl)c(Cl)cc21,inactive,
CC(C)(C)c1cc(/C=C2\SC(N)=NC2=O)cc(C(C)(C)C)c1O,,39.3 µM (active)
CC(=O)N1CCN(c2ccc(OC[C@H]3CO[C@](Cn4ccnc4)(c4ccc(Cl)cc4Cl)O3)cc2)CC1,,91.1 µM (active)
CCOC(=O)O[C@H](C)OC(=O)c1ccc2c(c1)cc(C(=O)NC1CCN(C(C)C)CC1)n2Cc1cc(-c2ccc(Cl)s2)on1,inactive,
CC1=CC(=O)/C(=C(/C)O)C(=O)O1,inactive,

Compound,outcome,AC50
Cc1ncc(CO)c(CO)c1O,inactive,
CCCCCCCCOC(=O)c1cc(O)c(O)c(O)c1,inactive,
CC[C@@H]1C[C@H](N(Cc2cc(C(F)(F)F)cc(C(F)(F)F)c2)C(C)=O)c2cc(C(F)(F)F)ccc2N1C(=O)OC(C)C,inactive,
CC/C(=C(/CC)c1ccc(O)cc1)c1ccc(O)cc1,,80.3 µM (active)
CCCCCCCCOc1ccc(C(=O)c2ccccc2)c(O)c1,inactive,
O=C(O)c1ccccc1C(=O)OCc1ccccc1,inactive,
CN(C)C(=O)C1(N2CCCCC2)CCN(CC[C@@]2(c3ccc(Cl)c(Cl)c3)CN(C(=O)c3ccccc3)CCO2)CC1,,47.2 µM (active)
CCCCCCCCCCCC[N+](C)(C)C,,82.7 µM (active)
c1ccc2ccccc2c1,inactive,
COc1ccc2cc(S(=O)(=O)N[C@H](CC(=O)N[C@H](Cc3ccc(CN4[C@H](C)CCC[C@@H]4C)cc3)C(=O)N(C)C(C)C)c3ccc4c(c3)OCO4)ccc2c1,inactive,
CCCCCCCCCCCCO,inactive,
CCN(Cc1cccnc1)C(=O)c1cccc(Cl)c1[C@]1(C)C(=O)N(Cc2ccc(OC)cc2OC)c2ccc(Cl)cc21,inactive,
Oc1ccc2ccccc2c1,inactive,
CN1C(=O)N(c2ccccc2Br)Cc2cnc(Nc3ccc4c(c3)OCC(CO)O4)nc21 (stereo not given),,50 µM (active)
NC(=O)c1nc(-c2cccc(-c3cc(F)ccc3OCC(F)(F)C(F)(F)F)c2)n[nH]1,inactive,
CC[C@H](NC(=O)c1cc(F)ccc1NS(=O)(=O)c1cccc2cccnc12)c1ccccc1,inactive,
Cc1cc2c(cc1C(F)(F)F)N(C(=O)Nc1ccc(Oc3cccnc3C)nc1)CC2,inactive,
CC(C)(C)c1csc(-c2cc3cc(OCc4ccccc4CC(=O)O)ccc3o2)n1,,50 µM (active)
COCC(C)OCC(C)OCC(C)O (stereo not given),inactive,
O=c1ccc2ccccc2o1,inactive,
